Measured potencies and affinities stand elsewhere. The source made the active and inactive calls.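 How the source made its calls: active means every repeat run showing a signal drop whose fitted half-maximal concentration is at most twice the top tested concentration; inconclusive means repeat runs disagree, or flat partial drop, or poor fit; inactive means the rest.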
Assay: HEK293T cytotoxicity, dose response, cytotoxicity control for miR-122 modulator project, cell-based, activator set, cherry-pick (AID 720690)
Details: HEK293T viability, CellTiter-Glo luminescence, 48 h; series mostly up to 26 µM

Row | SMILES | outcome
1 | Cc1ccc(NCC(=O)c2ccccc2)cc1Cl | inactive
2 | C[C@@H]1CN([C@H](C)CO)S(=O)(=O)c2ccc(C3=CCCC3)cc2O[C@@H]1CN(C)C(=O)c1cnccn1 | inactive
3 | CN1C(=O)c2cc(NC(=O)Cc3ccccc3)ccc2OC[C@@H]2O[C@@H](CC(=O)O)CC[C@H]21 | inactive
4 | O=C(Nc1ccccc1)N1C[C@@H]2[C@H](c3ccccc31)[C@H](CO)N2C(=O)c1ccncc1 | inactive
5 | CN1C(=O)c2cc(NC(=O)C3CC3)ccc2OC[C@@H]2O[C@H](CC(=O)NCCN3CCCC3)CC[C@H]21 | inactive
6 | CCC(=O)N1[C@H](CN(C(C)C)S(C)(=O)=O)[C@H](c2ccccc2)[C@@H]1CO | inactive
7 | CCCCC(=O)OCC(=O)c1[nH]c(C)c(C(=O)OCC)c1C | inactive
8 | CC(=O)N1[C@H](CO)[C@H](c2ccccc2)[C@@H]1CN(C(=O)c1ccc(F)cc1)C(C)C | inactive
9 | CN1C(=O)c2cc(NC(=O)c3cccs3)ccc2OC[C@H]2O[C@@H](CC(=O)NCCN3CCCCC3)CC[C@H]21 | inactive
10 | COCC(=O)Nc1ccc2c(c1)C(=O)N(C)[C@H]1CC[C@@H](CC(=O)NCCCN(C)C)O[C@@H]1CO2 | inactive
11 | COc1ccc(N2CCc3c(C)nc4c(OC)cc(OC)cc4c32)c(OC)c1 | inactive
12 | COCCN(C[C@@H]1[C@@H](c2ccccc2)[C@H](CO)N1C(=O)C1CC1)C(C)=O | inactive
13 | CC(=O)Nc1ccc(-c2cc(-c3ccc(NC(C)=O)cc3)nc(-c3ccc(NC(C)=O)cc3)n2)cc1 | inactive
14 | CC(C)N(C[C@H]1[C@H](c2ccccc2)[C@@H](CO)N1S(C)(=O)=O)C(=O)CN(C)C | inactive
15 | COCC(=O)Nc1ccc2c(c1)C(=O)N(C)[C@H]1CC[C@@H](CC(=O)NC3CCCC3)O[C@H]1CO2 | inactive
16 | CCCNC(=O)C[C@H]1CC[C@@H]2[C@@H](COc3ccc(NC(=O)c4ccc(C(F)(F)F)cc4)cc3C(=O)N2C)O1 | inactive
17 | Cc1cc(CN(C)C(=O)c2cc(COc3ccc4ncccc4c3)on2)on1 | inactive
18 | CC(C)C(=O)Nc1ccc2c(c1)C(=O)N(C)[C@@H]1CC[C@H](CC(=O)O)O[C@H]1CO2 | inactive
19 | COc1cccc(-c2ccc3c(c2)O[C@H](CN(C)C(=O)C2CCOCC2)[C@H](C)CN([C@H](C)CO)S3(=O)=O)c1 | inactive
20 | Cc1cc(C(=O)Nc2ccc3c(c2)C(=O)N(C)[C@H]2CC[C@H](CC(=O)N[C@H](C)c4ccccc4)O[C@H]2CO3)no1 | inactive

Row | SMILES | outcome
21 | O=CN1CCN(C(=O)c2ccccc2F)CC1 | inactive
22 | Cc1cc(C)cc(Oc2ccc(NC(=O)C3CC=CCC3C(=O)O)cc2)c1 (centres undefined) | inactive
23 | CCCNC(=O)C[C@H]1CC[C@@H]2[C@@H](COc3ccc(NC(=O)c4ccc5c(c4)OCO5)cc3C(=O)N2C)O1 | inactive
24 | COc1ccccc1C#Cc1ccc([C@H]2[C@@H](CO)N3CCCCN(CCC(F)(F)F)C[C@H]23)cc1 | inactive
25 | CCNC(=O)Nc1ccc2c(c1)C(=O)N(C)[C@@H]1CC[C@H](CC(=O)NCC3CC3)O[C@@H]1CO2 | inactive
26 | CNC(=O)C[C@H]1CC[C@@H]2[C@H](COc3ccc(NC(=O)Nc4ccccc4)cc3C(=O)N2C)O1 | inactive
27 | COc1ccc(C#Cc2ccc3c(c2)O[C@@H](CN(C)C(=O)CN2CCOCC2)[C@@H](C)CN([C@H](C)CO)S3(=O)=O)cc1 | inactive
28 | CCN(C[C@H]1[C@H](c2ccccc2)[C@@H](CO)N1S(C)(=O)=O)C(=O)C1CC1 | inactive
29 | Cc1ccccc1NC(=O)Nc1ccc2c(c1)C(=O)N(C)[C@H]1CC[C@@H](CC(=O)O)O[C@H]1CO2 | inactive
30 | C/C=C/c1ccc([C@H]2[C@@H](CO)N[C@@H]2CN(CC)C(=O)CN2CCOCC2)cc1 | inactive
31 | C/C=C/c1ccc([C@H]2[C@@H](CO)N(C(=O)C3CC3)[C@H]2CN(C)C(=O)CC2CC2)cc1 | inactive
32 | O=C(Cn1c(=O)c2ccccc2n(CC(=O)N2CCCCC2)c1=O)N1CCCCC1 | inactive
33 | CO[C@H]1CN(C)C(=O)c2cc(NC(C)=O)ccc2OC[C@@H](C)N(C(=O)CC2CC2)C[C@H]1C | inactive
34 | C/C=C/c1ccc([C@H]2[C@@H](CO)N(Cc3ccccn3)[C@H]2CNC(=O)CC)cc1 | inactive
35 | Cc1ccc(-c2nc(C(Cl)Cl)c3ccccc3n2)cc1 | inactive
36 | CO[C@@H]1CN(C)C(=O)c2ccc(NC(=O)c3nc4ccccc4s3)cc2OC[C@H](C)N(Cc2cccnc2)C[C@H]1C | inactive
37 | CCOc1ccc(C(CCc2ccccc2)NC(=O)c2ccccc2F)cc1OCC (centres undefined) | inactive
38 | CN1C(=O)c2cc(NC(=O)c3cccs3)ccc2OC[C@H]2O[C@H](CC(=O)NCCN3CCCCC3)CC[C@@H]21 | inactive
39 | COC(=O)C[C@@H]1CC[C@@H]2[C@H](COc3ccc(NC(=O)Nc4cccc(F)c4)cc3C(=O)N2C)O1 | inactive

From PubChem BioAssay AID720690 (Broad Institute, 2013)
